Assay [1] has as its target Thyrotropin receptor (Homo sapiens) (UniProt P16473). The assay can be described thus: qHTS assay to identify small molecule agonists of the thyroid stimulating hormone receptor (TSHR) signaling pathway (AID 1224843; calls by dose curve; further: nearly all actives have a fitted effect of over 45% in size; further: potency means the concentration at half of the fitted maximal effect). In a few lines:
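Screening of the Tox21 10K collection used HEK293 cells engineered with TSHR at 800 cells per well. After a 30-min room-temperature compound exposure, HTRF cAMP reagents were added and fluorescence recorded 1 h later.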

A short description of assay [2]: qHTS assay to identify small molecule agonists of the hypoxia (HIF-1) signaling pathway - cell viability counter screen (AID 1224844; calls by dose curve; further: nearly all actives have a fitted effect of over 50% in size; further: potency means the concentration at half of the fitted maximal effect). In a few lines: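 Luminescent ATP content (CellTiter-Glo, 30 min, room temperature) served as the viability measure in HRE-bla ME-180 cells exposed to compounds for 17 hrs in low-serum medium (0.5% dialyzed FBS).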
Assay [3] in a line: qHTS assay to identify small molecule agonists of H2AX (AID 1224845; active means well fitted activation curve with a large enough effect in the signal ratio in the repeat runs, not every such curve was filed as active; the % refers to the signal ratio; further: potency means the concentration at half of the fitted maximal effect). In a few lines: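 Phospho-H2AX Ser139 measured by HTRF (ex 320 nm; em 665 and 620 nm) after 24 hr antibody incubation. Compounds, 15 concentrations, 0.76% DMSO, were applied to CHO-K1 cells for 3hr at 37C before lysis.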
Assay [4] in a line: qHTS assay to identify small molecule agonists of H2AX - cell viability counter screen (AID 1224847; calls by dose curve; further: nearly all actives have a fitted effect of over 30% in size; further: potency means the concentration at half of the fitted maximal effect). The method, boiled down: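 Compounds tested at 15 concentrations were incubated 3 hr at 37C with wild-type CHO-K1 cells; cellular ATP-based luminescence (CellTiter-Glo) indicated viability.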
The nature of assay [5]: qHTS RealTime-Glo MT Cell Viability Assay in HepG2 cells - 24 hour (AID 1224867). Further: nearly all actives have a fitted effect of over 50% in size. Further: potency means the concentration at half of the fitted maximal effect. In a few lines: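 HepG2 suspension premixed with RealTime-Glo reagents is plated at 600 cells per well and left 5 h at 37 C/5% CO2. Compounds in DMSO then go in, and bioluminescence reflecting viable cell number is recorded over 40 h.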
The nature of assay [6]: qHTS RealTime-Glo MT Cell Viability Assay in HEK293 cells - 32 hour (AID 1224868). Further: nearly all actives have a fitted effect of over 50% in size. Further: potency means the concentration at half of the fitted maximal effect. In a few lines: (§1)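 Reads taken at 0, 8, 16, 24, 32 and 40 h from the same wells. HEK293 cells (600/well) carried RealTime-Glo reagents from seeding, with compound added after a 5 h settle at 37 C.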
Assay [7] is described as follows: A CellTox Green Cytotoxicity Assay to monitor cytotoxicity in HEK293 cells - 0 hour (AID 1224869). Further: nearly all actives have a fitted effect of over 50% in size. Further: potency means the concentration at half of the fitted maximal effect. The method, boiled down:
(§2)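 Each value comes from one timepoint of a single continuous run in which HEK293 cells with CellTox Green were exposed to compound for up to 40 h at 37 C, dye fluorescence rising with cell death.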

The nature of assay [8]: qHTS RealTime-Glo MT Cell Viability Assay in HepG2 cells - 40 hour (AID 1224870). Further: nearly all actives have a fitted effect of over 50% in size. Further: potency means the concentration at half of the fitted maximal effect. The method, boiled down:
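Real-time viability: cells seeded at 600 per well together with NanoLuc and cell-permeant prosubstrate, compounds added after 5 h incubation. Luminescence tracked at 0, 8, 16, 24, 32 and 40 h of exposure.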

Assay [9] in a line: A CellTox Green Cytotoxicity Assay to monitor cytotoxicity in HEK293 cells - 40 hour (AID 1224871). Further: nearly all actives have a fitted effect of over 45% in size. Further: potency means the concentration at half of the fitted maximal effect. The method, boiled down: as §2
A short description of assay [10]: qHTS RealTime-Glo MT Cell Viability Assay in HEK293 cells - 16 hour (AID 1224872). Further: nearly all actives have a fitted effect of over 50% in size. Further: potency means the concentration at half of the fitted maximal effect. The method, boiled down:
as §1

Assay [11] in a line: qHTS assay to identify small molecule agonists of the constitutive androstane receptor (CAR) signaling pathway - cell viability counter screen (AID 1224836). Further: nearly all actives have a fitted effect of over 45% in size. Further: potency means the concentration at half of the fitted maximal effect. In a few lines:
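23 h treatment, 37 C, 5% CO2. Cell line: HepG2 stably expressing hCAR with a CYP2B6-2.2kb construct. Co-treatment: PK11195, 0.75 uM final. Read-out: CellTiter-Fluor fluorescence intensity.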

A short description of assay [12]: qHTS assay to identify small molecule antagonists of the estrogen related receptor signaling pathway with the pleiotropic PPARgamma coactivator (PGC) from Tox21 10K library - cell viability counter screen (AID 1224840; active means well fitted cell-killing curve with a large enough effect in the repeat runs, not every such curve was filed as active; further: nearly all actives have a fitted effect of over 40% in size; further: potency means the concentration at half of the fitted maximal effect). In a few lines: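 Compounds in DMSO, alongside positive and negative controls, were pinned onto PGC/ERR cells (2,000 per well). Exposure lasted 17.5 hours at 37 C, followed by a 30-minute CellTiter-Fluor incubation and fluorescence reading.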

Assay [13] can be described thus: qHTS assay to identify small molecule antagonists of the estrogen related receptor signaling pathway with the pleiotropic PPARgamma coactivator (PGC) from Tox21 10K library (AID 1224841; call rule not given here; further: potency means the concentration at half of the fitted maximal effect). The method, boiled down:
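Compound exposure ran 18 hours at 37 C in PGC/ERR cells (2,000/well) that had first rested 6 hours in a 37 C/5% CO2 incubator. Luciferase activity was then detected with One-Glo after a 30-minute room-temperature step.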

Assay [14] in a line: qHTS assay to identify small molecule agonists of the hypoxia (HIF-1) signaling pathway (AID 1224846; active means well fitted activation curve with a large enough effect in the signal ratio in the repeat runs, not every such curve was filed as active; the % refers to the signal ratio). The method, boiled down:
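Measured by blue/green FRET after loading CCF4-AM: beta-lactamase expressed from a hypoxia response element in ME-180 cells. Test agents were delivered in DMSO and left 17 hrs; cells had been plated 5 hrs earlier in low-serum (0.5% dialyzed FBS) medium.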

Assay [15] is described as follows: qHTS assay to identify small molecule antagonists of the estrogen related receptor (ERR) signaling pathway from Tox21 library (AID 1224848). Further: nearly all actives have a fitted effect of over 50% in size. Further: potency means the concentration at half of the fitted maximal effect. The method, boiled down:
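Antagonist-mode screen of the Tox21 10K library in an NTP-provided ERR reporter cell line; 18 h compound exposure at 37 C, luminescence measured with ONE-Glo.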

Assay [16] deals with Nuclear receptor subfamily 1 group I member 3 (Homo sapiens) (UniProt Q14994). The experiment in a line: qHTS assay to identify small molecule antagonists of the constitutive androstane receptor (CAR) signaling pathway (AID 1224838).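 Further: HepG2 cells stably expressing hCAR with CYP2B6 luciferase reporter stimulated by CITCO; nearly all actives have a fitted effect of over 40% in size.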 Further: potency means the concentration at half of the fitted maximal effect. The method, boiled down: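 Quantitative HTS in double-stable HepG2-CYP2B6-hCAR cells. After 4 h plating, cells get compound (15 concentrations) and CITCO at 50 nM final, incubate 24 h at 37 C, then ONE-Glo luminescence is read.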

Assay [17] in a line: qHTS assay to identify small molecule agonists of the estrogen related receptor signaling pathway with the pleiotropic PPARgamma coactivator (PGC) from Tox21 10K library (AID 1224842). Further: nearly all actives have a fitted effect of over 15% in size. In a few lines:
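Luminescence from One-Glo (30 min, room temperature) measured after PGC/ERR cells had 18 h at 37 C with pinned compound (23 nL in DMSO). Cells had been seeded at 2,000 per well and pre-incubated 6 h.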

Assay [18] is described as follows: qHTS assay to identify small molecule agonists of the estrogen related receptor (ERR) signaling pathway from Tox21 library (AID 1224849; calls by dose curve; further: nearly all actives have a fitted effect of over 15% in size). The settings on record: ERR reporter cell line, ONE-Glo luciferase, 18 h. In a few lines: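 We plated ERR reporter cells, waited 6 h, added compounds in DMSO by pin tool and incubated them 18 h at 37 C. ONE-Glo was then added and luminescence read after 30 min.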

In assay [19] the target is Nuclear receptor subfamily 1 group I member 3 (Homo sapiens) (UniProt Q14994). The assay can be described thus: qHTS assay to identify small molecule agonists of the constitutive androstane receptor (CAR) signaling pathway (AID 1224839).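 Further: HepG2 cells stably carrying human CAR and a CYP2B6 luciferase reporter; nearly all actives have a fitted effect of over 15% in size.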 The method, boiled down:
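Compounds tested at 15 concentrations on HepG2 cells stably harbouring hCAR and CYP2B6-2.2kb reporter constructs, co-treated with PK11195 (0.75 uM final), 24 h at 37 C; luminescent reporter signal quantified.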

Where “and” joins values, the source holds several entries; their conditions need not be identical. Identical values can stand only once. Results filed as inconclusive are left out. More than one record can exist for a structure, and the calls need not agree. Calls of active or inactive are those of the source. Unless noted, the call rests on the fitted dose curve; in most records, active means well fitted curve in the direction sought with a large enough effect in the repeat runs; inconclusive means weak or mixed curves; inactive means no such curve, though single readings can be large; an effect the other way counts as inactive or inconclusive.

Experimental findings from PubChem BioAssay (Tox21) are described below.
On the % scale 0 is the no-effect control and ±100 the full control effect.

Chain of Nuclear receptor subfamily 1 group I member 3 (Homo sapiens) (Q14994 whole entry, looked up): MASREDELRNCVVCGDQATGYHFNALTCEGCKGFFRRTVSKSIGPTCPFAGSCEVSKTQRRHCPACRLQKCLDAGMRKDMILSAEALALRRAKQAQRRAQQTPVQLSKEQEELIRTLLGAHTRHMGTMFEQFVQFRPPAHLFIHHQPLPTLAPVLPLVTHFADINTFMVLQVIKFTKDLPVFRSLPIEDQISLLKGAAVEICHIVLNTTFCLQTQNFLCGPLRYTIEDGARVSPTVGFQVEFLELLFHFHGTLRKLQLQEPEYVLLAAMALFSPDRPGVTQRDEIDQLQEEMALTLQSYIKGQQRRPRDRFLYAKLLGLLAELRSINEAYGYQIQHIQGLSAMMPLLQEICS
Chain of Thyrotropin receptor (Homo sapiens) (P16473 whole entry, looked up): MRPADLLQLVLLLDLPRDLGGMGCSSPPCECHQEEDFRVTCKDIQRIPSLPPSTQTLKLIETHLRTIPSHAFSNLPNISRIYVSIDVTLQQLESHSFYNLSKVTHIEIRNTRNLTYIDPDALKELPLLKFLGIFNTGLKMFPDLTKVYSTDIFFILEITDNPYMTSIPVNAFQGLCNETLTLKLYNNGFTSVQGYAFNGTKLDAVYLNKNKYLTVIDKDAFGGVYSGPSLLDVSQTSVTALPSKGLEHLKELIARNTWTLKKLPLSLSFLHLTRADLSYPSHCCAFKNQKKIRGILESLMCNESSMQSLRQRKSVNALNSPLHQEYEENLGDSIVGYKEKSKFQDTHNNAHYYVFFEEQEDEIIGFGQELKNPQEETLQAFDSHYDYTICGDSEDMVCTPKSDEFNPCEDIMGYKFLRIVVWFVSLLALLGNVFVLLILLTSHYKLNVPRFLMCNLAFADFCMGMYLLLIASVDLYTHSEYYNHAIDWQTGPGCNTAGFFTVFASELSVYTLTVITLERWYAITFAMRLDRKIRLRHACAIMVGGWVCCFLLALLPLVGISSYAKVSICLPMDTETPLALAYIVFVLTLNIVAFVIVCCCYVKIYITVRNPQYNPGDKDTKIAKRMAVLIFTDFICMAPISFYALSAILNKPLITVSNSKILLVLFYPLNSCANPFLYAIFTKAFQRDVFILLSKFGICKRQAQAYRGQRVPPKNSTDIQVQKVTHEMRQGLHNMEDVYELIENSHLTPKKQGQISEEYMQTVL

Turning to `O=C1OC2(c3ccc(O)cc3Oc3cc(O)ccc32)c2ccccc21`, the Potency result in [1], in [2], in assay [3], in [4], in [5] and in assay [6] was “inactive” throughout. Moreover, the Potency result in assay [8] and in assay [10] was “inactive” in each case. Besides, the Potency is 1.74 µM (active) and 848 nM (active) in assay [7]; 692 nM (active) and 1.2 µM (active) in assay [9].

Regarding `NC(=Nc1ccccc1)Nc1ccccc1`, the Potency in assay [11] is 3.86 µM (active). Also, the Potency result in [12], in assay [13], in assay [1], in assay [2], in assay [3] and in assay [14] was “inactive” each time. Besides, the Potency result in assay [4], in assay [15], in assay [5], in [7], in assay [8] and in assay [9] was “inactive” each time. Further, the Potency result in [10] was “inactive”.

As for `Cc1cc(OCCOCC[N+](C)(C)Cc2ccccc2)ccc1C(C)(C)CC(C)(C)C`, the Potency entry in assay [16], in assay [17], in [3] and in assay [7] was “inactive” throughout. The Potency in assay [12] was 48.3 µM (active); in assay [13], 30.5 µM (active) and 7.5 µM (active); in assay [1], 27.1 µM (active) and 15 µM (active); in assay [4], 100 µM (active) and 55.2 µM (active); in assay [15] it was 13.6 µM (active) and 6.68 µM (active); in [5], 15.4 µM (active) and 10.7 µM (active). Also, the Potency in assay [6] was 10.9 µM (active) and 7.56 µM (active); in [8] it was 12.2 µM (active) and 8.49 µM (active); in [9], 21.7 µM (active) and 23.9 µM (active); in assay [10], 19.4 µM (active) and 19 µM (active). Moreover, the activity change, positive = activation is -54.7% (inactive) in assay [18] (at 42.5 µM (top of the series)) and -79.5% (inactive) in assay [18] (at 92.4 µM (top of the series)).

With `COc1ccc(CCN2CCC(Nc3nc4ccccc4n3Cc3ccc(F)cc3)CC2)cc1`, the Potency in [11] is 17.6 µM (active) and 29.8 µM (active); in assay [16] it was 17.6 µM (active) and 26.6 µM (active); in assay [12] it was 19.8 µM (active) and 29.8 µM (active); in [2], 12.6 µM (active); in assay [4], 32.6 µM (active); in [15], 12.5 µM (active) and 26.6 µM (active). The Potency in assay [5] is 17.8 µM (active) and 13.4 µM (active); in [8], 15.8 µM (active) and 10.7 µM (active); in assay [9] it was 11.2 µM (active) and 23.9 µM (active); in [10] it was 8.9 µM (active) and 9.52 µM (active). Further, the Potency result in [1] and in assay [7] was “inactive” each time. Besides, the activity change, positive = activation in [18] (at 42.5 µM (top of the series)) is -69.8% (inactive); in assay [18] (at 92.4 µM (top of the series)), -76.4% (inactive).

Turning to `Oc1c(Cl)cc(Cl)cc1Sc1cc(Cl)cc(Cl)c1O`, the Potency result in assay [11], in [1], in assay [3], in assay [5], in [8] and in [10] was “inactive” throughout. For the same molecule, the Potency in assay [16] was 17.3 µM (active) and 62.1 µM (active); in assay [7] it was “inactive and 27.5 µM (active)”; in assay [9], 49.1 µM (active) and 43.6 µM (active) and inactive. The activity change, positive = activation is -52.3% (inactive) in assay [18] (at 42.5 µM (top of the series)); -60.8% (inactive) and -52.2% (inactive) and -57.2% (inactive) in assay [18] (at 92.4 µM (top of the series)).

Regarding `c1ccc2c(c1)-c1cccc3c1c-2cc1ccccc13`, the Potency result in assay [11], in assay [16], in assay [12], in assay [3], in assay [5] and in [7] was “inactive” throughout. Moreover, the Potency result in [8], in assay [9] and in assay [10] was “inactive” throughout. Besides, the Potency in [4] was 78.2 µM (active) and 89.8 µM (active).

For `CC1=CC(=O)c2ccccc2C1=O`, the Potency in [16] is 30.6 µM (active); in [13] it was 30.6 µM (active); in assay [2], 21.9 µM (active) and inactive; in [3], 40.1 µM (active); in [4], 40.1 µM (active); in [15], 43.3 µM (active). Moreover, the Potency in [5] is 43.6 µM (active); in assay [6], 15.5 µM (active); in assay [8] it was 49 µM (active); in [9], 21.9 µM (active) and 23.9 µM (active); in assay [10], 13.8 µM (active) and 23.9 µM (active). Further, the Potency result in [19], in assay [12] and in assay [7] was “inactive” throughout. In addition, the activity change, positive = activation is -26.5% (inactive) in assay [18] (at 42.5 µM (top of the series)) and -78.8% (inactive) in assay [18] (at 92.4 µM (top of the series)).
